# According to the supplement of paper PMC8728848:
# Shown is part of a subset that was picked to be rich in the strongest signals.
# Legend:
# Assay in all cases: glycan array binding signal (z-score within array); higher = stronger binding
# [1] = test system: Fuc(a1-2)Gal6S(b1-4)Glc6S; conditions: glycan notation: IUPAC condensed, linker removed
# In short: (§1)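 Glycan array data were curated from 3228 arrays in the Consortium for Functional Glycomics database and kept only where the protein sequence was available. Glycan names were converted to IUPAC-condensed notation, and columns mapping to the same glycan were averaged. The binding signal is a within-array Z-score, averaged across arrays of the same protein sequence at different concentrations or buffers and across linkers. Negative Z-scores can be read as non-binding.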
# [2] = test system: Fuc(a1-2)Gal; conditions: glycan notation: IUPAC condensed, linker removed
# In short: as §1
# [3] = test system: Fuc(a1-2)Gal6S(b1-3)GlcNAc; conditions: glycan notation: IUPAC condensed, linker removed
# In short: as §1
# [4] = test system: Fuc(a1-2)[Gal(a1-3)]Gal(b1-4)GlcNAc(b1-3)[Fuc(a1-2)[Gal(a1-3)]Gal(b1-4)GlcNAc(b1-6)]GalNAc; conditions: glycan notation: IUPAC condensed, linker removed
# In short: as §1
# [5] = test system: Fuc(a1-2)Gal6S(b1-4)GlcNAc; conditions: glycan notation: IUPAC condensed, linker removed
# In short: as §1
# [6] = test system: Fuc(a1-2)[Gal(a1-3)]Gal; conditions: glycan notation: IUPAC condensed, linker removed
# In short: as §1
# [7] = test system: Fuc(a1-2)Gal(b1-4)[Fuc(a1-3)]GlcNAc(b1-2)Man(a1-3)[Fuc(a1-2)Gal(b1-4)[Fuc(a1-3)]GlcNAc(b1-2)Man(a1-6)]Man(b1-4)GlcNAc(b1-4)GlcNAc; conditions: glycan notation: IUPAC condensed, linker removed
# In short: as §1
# [8] = test system: Fuc(a1-2)Gal(b1-4)[Fuc(a1-3)]GlcNAc(b1-2)[Fuc(a1-2)Gal(b1-4)[Fuc(a1-3)]GlcNAc(b1-4)]Man(a1-3)[Fuc(a1-2)Gal(b1-4)[Fuc(a1-3)]GlcNAc(b1-2)Man(a1-6)]Man(b1-4)GlcNAc(b1-4)GlcNAc; conditions: glycan notation: IUPAC condensed, linker removed
# In short: as §1
# [9] = test system: Fuc(a1-2)Gal(b1-4)[Fuc(a1-3)]GlcNAc(b1-3)GalNAc; conditions: glycan notation: IUPAC condensed, linker removed
# In short: as §1
# [10] = test system: Fuc(a1-2)Gal(b1-4)[Fuc(a1-3)]GlcNAc; conditions: glycan notation: IUPAC condensed, linker removed
# In short: as §1
# [11] = test system: Fuc(a1-2)[Gal(a1-3)]Gal(b1-4)Glc; conditions: glycan notation: IUPAC condensed, linker removed
# In short: as §1
# [12] = test system: Fuc(a1-2)[Gal(a1-3)]Gal(b1-4)[Fuc(a1-3)]GlcNAc(b1-3)GalNAc; conditions: glycan notation: IUPAC condensed, linker removed
# In short: as §1
# [13] = test system: Fuc(a1-2)Gal(b1-4)[Fuc(a1-3)]GlcNAc(b1-3)Gal(b1-4)[Fuc(a1-3)]GlcNAc(b1-3)Gal(b1-4)[Fuc(a1-3)]GlcNAc; conditions: glycan notation: IUPAC condensed, linker removed
# In short: as §1
# [14] = test system: Fuc(a1-2)Gal(b1-4)[Fuc(a1-3)]GlcNAc(b1-3)Gal(b1-4)[Fuc(a1-3)]GlcNAc; conditions: glycan notation: IUPAC condensed, linker removed
# In short: as §1
# [15] = test system: Fuc(a1-2)[Gal(a1-3)]Gal(b1-4)GlcNAc(b1-3)GalNAc; conditions: glycan notation: IUPAC condensed, linker removed
# In short: as §1
# [16] = test system: Fuc(a1-2)Gal3S(b1-4)GlcNAc; conditions: glycan notation: IUPAC condensed, linker removed
# In short: as §1
# [17] = test system: Fuc(a1-2)[Gal(a1-4)]Gal(b1-4)GlcNAc; conditions: glycan notation: IUPAC condensed, linker removed; mutation: R125K
# In short: as §1
# [18] = test system: Fuc(a1-2)Gal6S(b1-4)Glc; conditions: glycan notation: IUPAC condensed, linker removed
# In short: as §1
# [19] = test system: Fuc(a1-2)[Gal(a1-3)]Gal(b1-3)GlcNAc(b1-2)Man(a1-3)[Fuc(a1-2)[Gal(a1-3)]Gal(b1-3)GlcNAc(b1-2)Man(a1-6)]Man(b1-4)GlcNAc(b1-4)GlcNAc; conditions: glycan notation: IUPAC condensed, linker removed
# In short: as §1
# [20] = test system: Fuc(a1-2)[Gal(a1-3)]Gal(b1-4)GlcNAc(b1-2)Man(a1-3)[Fuc(a1-2)[Gal(a1-3)]Gal(b1-4)GlcNAc(b1-2)Man(a1-6)]Man(b1-4)GlcNAc(b1-4)[Fuc(a1-6)]GlcNAc; conditions: glycan notation: IUPAC condensed, linker removed
# In short: as §1
# Avaren (Actinomycete K97), sequence (chain, as listed by the source): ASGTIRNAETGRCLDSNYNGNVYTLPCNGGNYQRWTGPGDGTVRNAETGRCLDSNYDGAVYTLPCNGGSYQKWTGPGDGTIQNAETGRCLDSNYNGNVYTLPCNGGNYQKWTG
# PILRb (Mus musculus), Q2YSF2, sequence (Q2YSF2 entry or part of it): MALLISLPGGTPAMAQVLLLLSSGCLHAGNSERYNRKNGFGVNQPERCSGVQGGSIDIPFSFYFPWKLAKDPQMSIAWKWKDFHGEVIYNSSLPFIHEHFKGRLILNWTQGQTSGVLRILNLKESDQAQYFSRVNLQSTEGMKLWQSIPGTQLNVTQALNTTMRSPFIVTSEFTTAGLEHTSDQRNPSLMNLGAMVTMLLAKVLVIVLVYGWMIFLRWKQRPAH
# PILRa (Mus musculus), Q2YSF3, sequence (Q2YSF3 entry or part of it): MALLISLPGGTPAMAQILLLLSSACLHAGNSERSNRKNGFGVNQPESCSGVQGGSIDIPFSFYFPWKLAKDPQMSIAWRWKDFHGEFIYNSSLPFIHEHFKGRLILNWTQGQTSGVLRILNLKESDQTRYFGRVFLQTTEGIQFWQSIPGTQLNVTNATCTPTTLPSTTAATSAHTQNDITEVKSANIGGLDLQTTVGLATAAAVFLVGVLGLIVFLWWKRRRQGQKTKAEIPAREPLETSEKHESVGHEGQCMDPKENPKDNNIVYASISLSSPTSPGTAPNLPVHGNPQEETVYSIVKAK
# CHI3L1 (Homo sapiens), P36222, sequence (P36222 whole entry): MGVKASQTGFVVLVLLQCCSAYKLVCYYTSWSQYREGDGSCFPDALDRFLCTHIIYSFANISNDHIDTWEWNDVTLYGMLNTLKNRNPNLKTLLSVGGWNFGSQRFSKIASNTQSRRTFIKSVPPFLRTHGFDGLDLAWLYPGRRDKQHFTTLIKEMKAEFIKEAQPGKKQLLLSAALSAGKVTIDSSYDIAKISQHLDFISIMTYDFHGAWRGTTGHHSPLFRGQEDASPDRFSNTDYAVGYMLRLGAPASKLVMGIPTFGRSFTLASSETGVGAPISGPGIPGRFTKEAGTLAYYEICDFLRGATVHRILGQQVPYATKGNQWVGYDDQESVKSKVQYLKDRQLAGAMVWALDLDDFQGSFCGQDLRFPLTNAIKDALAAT
# Neurocan (Homo sapiens), O14594, sequence (O14594 other isoform, or with tags, fused parts or gaps): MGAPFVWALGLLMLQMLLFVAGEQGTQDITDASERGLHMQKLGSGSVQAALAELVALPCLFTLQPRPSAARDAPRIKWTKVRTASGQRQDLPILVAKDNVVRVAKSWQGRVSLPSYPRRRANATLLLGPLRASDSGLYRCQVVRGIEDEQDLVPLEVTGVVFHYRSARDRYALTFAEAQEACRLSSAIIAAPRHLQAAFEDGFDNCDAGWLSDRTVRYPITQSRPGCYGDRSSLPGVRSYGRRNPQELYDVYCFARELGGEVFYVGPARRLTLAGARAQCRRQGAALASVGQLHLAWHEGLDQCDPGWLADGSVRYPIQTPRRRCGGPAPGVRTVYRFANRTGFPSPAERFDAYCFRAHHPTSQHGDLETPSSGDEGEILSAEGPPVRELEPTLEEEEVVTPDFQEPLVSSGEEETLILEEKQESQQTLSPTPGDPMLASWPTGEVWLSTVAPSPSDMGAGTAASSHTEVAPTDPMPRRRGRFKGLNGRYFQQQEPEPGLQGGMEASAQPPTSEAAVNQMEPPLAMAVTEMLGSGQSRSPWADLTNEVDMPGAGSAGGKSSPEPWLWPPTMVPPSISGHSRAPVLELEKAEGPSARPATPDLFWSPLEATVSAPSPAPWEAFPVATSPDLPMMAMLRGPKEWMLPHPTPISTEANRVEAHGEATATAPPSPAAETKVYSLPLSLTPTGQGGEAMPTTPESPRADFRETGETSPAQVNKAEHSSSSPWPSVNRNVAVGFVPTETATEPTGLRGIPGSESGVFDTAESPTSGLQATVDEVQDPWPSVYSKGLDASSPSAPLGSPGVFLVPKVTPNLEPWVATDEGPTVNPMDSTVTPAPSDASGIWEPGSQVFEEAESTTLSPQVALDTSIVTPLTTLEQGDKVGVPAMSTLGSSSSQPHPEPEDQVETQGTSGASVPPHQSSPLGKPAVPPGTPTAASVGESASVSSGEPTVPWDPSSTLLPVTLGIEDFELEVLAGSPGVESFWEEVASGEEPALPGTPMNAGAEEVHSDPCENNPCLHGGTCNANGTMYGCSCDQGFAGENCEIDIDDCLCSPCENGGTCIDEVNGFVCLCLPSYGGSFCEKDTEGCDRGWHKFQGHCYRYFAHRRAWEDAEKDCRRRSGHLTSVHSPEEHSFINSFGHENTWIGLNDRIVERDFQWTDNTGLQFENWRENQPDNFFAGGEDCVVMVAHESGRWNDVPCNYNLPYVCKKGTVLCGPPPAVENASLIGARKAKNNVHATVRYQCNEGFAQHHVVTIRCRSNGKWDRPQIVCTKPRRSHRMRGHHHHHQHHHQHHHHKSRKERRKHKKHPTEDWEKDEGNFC
# 6RG (Lolium perenne), sequence (chain, as listed by the source): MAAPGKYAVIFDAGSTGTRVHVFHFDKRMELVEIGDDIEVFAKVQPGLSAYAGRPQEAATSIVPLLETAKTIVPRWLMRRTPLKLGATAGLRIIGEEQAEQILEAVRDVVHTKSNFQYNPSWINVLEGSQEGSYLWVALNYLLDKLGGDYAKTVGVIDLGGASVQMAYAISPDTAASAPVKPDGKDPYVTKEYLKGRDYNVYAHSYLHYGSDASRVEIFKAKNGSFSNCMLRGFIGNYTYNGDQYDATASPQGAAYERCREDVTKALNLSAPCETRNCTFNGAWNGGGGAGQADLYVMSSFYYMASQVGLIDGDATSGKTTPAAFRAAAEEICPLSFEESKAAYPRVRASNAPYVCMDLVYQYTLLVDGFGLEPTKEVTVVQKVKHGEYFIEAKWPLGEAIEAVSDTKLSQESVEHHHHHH
# Regenerating Gene IV (Homo sapiens), Q9BYZ8, sequence (Q9BYZ8 whole entry, looked up): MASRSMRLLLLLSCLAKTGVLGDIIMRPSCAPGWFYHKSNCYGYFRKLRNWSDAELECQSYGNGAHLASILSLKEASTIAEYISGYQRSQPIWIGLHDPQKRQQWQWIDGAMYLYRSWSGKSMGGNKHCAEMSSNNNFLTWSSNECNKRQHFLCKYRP
# SRLC (Mus musculus), Q8VIF6, sequence (Q8VIF6 other isoform, or with tags, fused parts or gaps): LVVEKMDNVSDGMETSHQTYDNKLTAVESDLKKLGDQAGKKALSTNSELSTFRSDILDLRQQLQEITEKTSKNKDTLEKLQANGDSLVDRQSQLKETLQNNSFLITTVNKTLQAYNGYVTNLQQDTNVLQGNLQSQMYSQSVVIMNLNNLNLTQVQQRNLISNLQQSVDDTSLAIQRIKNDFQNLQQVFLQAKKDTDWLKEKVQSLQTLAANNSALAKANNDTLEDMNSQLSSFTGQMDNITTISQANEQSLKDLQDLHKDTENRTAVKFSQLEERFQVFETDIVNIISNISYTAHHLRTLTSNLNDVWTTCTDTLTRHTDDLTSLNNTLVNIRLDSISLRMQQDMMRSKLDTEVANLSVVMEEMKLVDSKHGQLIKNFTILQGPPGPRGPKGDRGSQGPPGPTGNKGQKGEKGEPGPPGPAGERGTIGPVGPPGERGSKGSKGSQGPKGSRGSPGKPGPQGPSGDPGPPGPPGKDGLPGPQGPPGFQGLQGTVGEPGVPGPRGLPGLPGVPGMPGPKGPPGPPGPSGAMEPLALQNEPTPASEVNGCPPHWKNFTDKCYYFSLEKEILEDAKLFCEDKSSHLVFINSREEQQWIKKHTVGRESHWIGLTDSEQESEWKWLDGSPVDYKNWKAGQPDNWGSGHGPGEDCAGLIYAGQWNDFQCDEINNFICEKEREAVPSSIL
# Aggrecan (Rattus norvegicus), NP_071526, sequence (chain, as listed by the source): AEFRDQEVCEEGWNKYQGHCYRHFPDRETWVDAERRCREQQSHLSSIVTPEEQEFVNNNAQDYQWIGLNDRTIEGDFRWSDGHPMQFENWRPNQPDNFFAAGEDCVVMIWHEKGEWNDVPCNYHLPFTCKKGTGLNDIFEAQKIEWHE
# 6RG (Lolium perenne), B9U140, sequence (B9U140 entry or part of it): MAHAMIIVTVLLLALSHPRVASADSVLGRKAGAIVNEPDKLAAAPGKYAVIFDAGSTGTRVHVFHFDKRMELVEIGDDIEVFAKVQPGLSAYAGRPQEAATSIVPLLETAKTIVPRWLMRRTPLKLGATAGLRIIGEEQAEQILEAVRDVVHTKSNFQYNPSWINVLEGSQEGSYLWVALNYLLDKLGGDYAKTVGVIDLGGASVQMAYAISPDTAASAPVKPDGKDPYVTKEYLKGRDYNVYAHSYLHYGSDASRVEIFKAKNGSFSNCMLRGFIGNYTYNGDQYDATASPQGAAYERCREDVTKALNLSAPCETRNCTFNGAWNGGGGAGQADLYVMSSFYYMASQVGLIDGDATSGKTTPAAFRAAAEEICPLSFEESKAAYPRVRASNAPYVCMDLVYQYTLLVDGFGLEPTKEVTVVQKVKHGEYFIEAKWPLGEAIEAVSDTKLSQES
# wLAT-1A (Homo sapiens), Q01650, sequence (Q01650 whole entry): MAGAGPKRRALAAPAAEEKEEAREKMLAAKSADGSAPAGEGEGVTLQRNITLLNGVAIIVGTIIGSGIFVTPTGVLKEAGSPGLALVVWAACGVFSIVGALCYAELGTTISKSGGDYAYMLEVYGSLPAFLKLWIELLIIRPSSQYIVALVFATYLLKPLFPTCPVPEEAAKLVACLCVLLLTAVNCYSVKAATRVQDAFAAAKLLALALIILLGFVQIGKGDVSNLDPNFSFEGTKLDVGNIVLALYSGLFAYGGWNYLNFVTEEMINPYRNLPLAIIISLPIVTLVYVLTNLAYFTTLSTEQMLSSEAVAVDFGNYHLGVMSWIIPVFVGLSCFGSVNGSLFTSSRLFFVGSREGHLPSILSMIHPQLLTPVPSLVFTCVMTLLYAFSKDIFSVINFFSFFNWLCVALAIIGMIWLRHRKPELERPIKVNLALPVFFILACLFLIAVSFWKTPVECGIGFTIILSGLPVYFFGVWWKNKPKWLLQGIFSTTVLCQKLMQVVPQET
substance,measurement,setting,value
"Regenerating Gene IV (Homo sapiens), Q9BYZ8",glycan array binding signal (z-score),[1],3.23
same,glycan array binding signal (z-score),[2],0.024
MpAFP RI GFP (Marinomonas primoryensis),glycan array binding signal (z-score),[3],-0.023
same,glycan array binding signal (z-score),[4],-0.23
"SRLC (Mus musculus), Q8VIF6",glycan array binding signal (z-score),[5],-0.208
same,glycan array binding signal (z-score),[6],-0.233
"wLAT-1A (Homo sapiens), Q01650",glycan array binding signal (z-score),[5],-0.807
"PILRb (Mus musculus), Q2YSF2",glycan array binding signal (z-score),[7],2.37
same,glycan array binding signal (z-score),[8],0.151
same,glycan array binding signal (z-score),[9],11.4
same,glycan array binding signal (z-score),[10],-0.235
same,glycan array binding signal (z-score),[11],-0.137
same,glycan array binding signal (z-score),[12],3.94
"PILRa (Mus musculus), Q2YSF3",glycan array binding signal (z-score),[13],-0.134
same,glycan array binding signal (z-score),[14],1.82
same,glycan array binding signal (z-score),[9],1.77
same,glycan array binding signal (z-score),[10],-0.097
same,glycan array binding signal (z-score),[15],-0.185
same,glycan array binding signal (z-score),[12],0.044
"Siglec-8 (Homo sapiens), Q9NYZ4",glycan array binding signal (z-score),[16],-0.157
same,glycan array binding signal (z-score),[3],0.008
same,glycan array binding signal (z-score),[1]; mutation: R125K,-0.235
same,glycan array binding signal (z-score),[4]; mutation: R125K,2.31
same,glycan array binding signal (z-score),[11],0.008
same,glycan array binding signal (z-score),[17],-0.066
Avaren (Actinomycete K97),glycan array binding signal (z-score),[10],-0.134
same,glycan array binding signal (z-score),[18],-0.124
same,glycan array binding signal (z-score),[19],-0.036
"Aggrecan (Rattus norvegicus), NP_071526",glycan array binding signal (z-score),[6],-0.088
6RG (Lolium perenne),glycan array binding signal (z-score),[14],-0.204
same,glycan array binding signal (z-score),[2],-0.033
"6RG (Lolium perenne), B9U140",glycan array binding signal (z-score),[1],0.291
"CHI3L1 (Homo sapiens), P36222",glycan array binding signal (z-score),[20],-0.116
same,glycan array binding signal (z-score),[12],-0.1
"Neurocan (Homo sapiens), O14594",glycan array binding signal (z-score),[8],2.6
same,glycan array binding signal (z-score),[12],0.513
